For 60 compounds, inhibition results are on record in PubChem BioAssay AID485317 (Broad Institute, 2010).

By inhibition is commonly meant the drop in the measured response relative to a control, in per cent.

Each structure is given as a SMILES string. Among all 290,000 compounds or so, about 11,000 (3.8%) were called active. The full list was thinned out, with actives kept by preference. A number with no mark means an inactive call.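 The calls were made as follows: active = mean replicate inhibition above about 79%, with every replicate also reaching it (limit read from the data); inconclusive = only one of the two criteria met; inactive = mean below limit and not every replicate reaching it.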

Chain of FAD-linked sulfhydryl oxidase ALR (Homo sapiens) (P55789 whole entry, looked up): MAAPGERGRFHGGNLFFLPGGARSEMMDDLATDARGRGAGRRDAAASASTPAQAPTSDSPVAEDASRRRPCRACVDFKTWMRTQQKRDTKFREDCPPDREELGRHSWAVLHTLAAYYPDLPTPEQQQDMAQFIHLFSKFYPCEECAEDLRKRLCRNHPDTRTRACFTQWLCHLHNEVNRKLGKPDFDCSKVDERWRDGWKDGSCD

The assay has as its target FAD-linked sulfhydryl oxidase ALR (Homo sapiens) (UniProt P55789). In words: ALR-catalysed DTT oxidation blockers – biochemical, H2O2 detection, HRP-luminol luminescence, single point, primary screen (AID 485317). The settings on record: purified ALR, stronger effect = higher value, concentration not given here.
With `Cc1ccc(Nc2ccc(C(N)=O)cc2[N+](=O)[O-])cc1`, the inhibition was -3.97%.

For the compound `CCn1c(SCC(=O)Nc2cc(C)c(Cl)cc2OC)nnc1-c1ccco1`, the inhibition is 98.5% (active).

On to `O=C(CSc1nc2[nH]ncc2c(=O)[nH]1)Nc1ccc(F)cc1`, for which the inhibition is -2.71%.

For the compound `Cc1ccn(CCC(=O)N2c3ccccc3CC2C)n1` (stereo not given), the inhibition was -7.69%.

Turning to `O=C(NCc1ccc(Cl)cc1)C(=O)NCC1CCCN1S(=O)(=O)c1cccs1` (stereo not given), the inhibition is -0.71%.

On to `NCCN1CCN2C(=O)CN(C(=O)c3ccccc3)CC12` (stereo not given), for which the inhibition is 1.22%.

As for `CC(=O)Nc1ccc(NC(=O)CSc2ncnc3c2cnn3Cc2ccccc2)cc1`, the inhibition is -9.78%.

Regarding `COc1cc(OC)cc(-c2c(-c3cccs3)c3cc(-c4ccc(OC)nc4)ccc3n2C)c1`, the inhibition is -18.1%.

As for `CC1(C)O[C@@H]2CC3C4C[C@H](F)C5=CC(=O)C=CC5(C)C4C(O)CC3(C)[C@]2(C(=O)CO)O1` (stereo not given in full), the inhibition is -6.73%.

`COc1ccccc1N1CCN(CC(=O)Nc2ccnn2C2CCCC2)CC1`: the inhibition was 21.7%.

As to `CCN(CC)C(=O)CSC(Nc1cccc(F)c1)=C(C#N)C#N`, the inhibition is 98.8% (active).

Consider `FC(F)(F)c1nc2ccccc2nc1N/N=C/c1ccc(Cl)cc1`, for which the inhibition was -14.4%.

In the case of `COCCN(Cc1ccccc1)C(=O)Cc1ccc(S(=O)(=O)N2CCOCC2)s1`, the inhibition is 2.09%.

Take `O=C(c1cccs1)N1CCN(C(=O)N2CCOCC2)CC1`: the inhibition is 5.71%.

In the case of `NC(=O)c1c(NC(=O)CSc2nnc(-c3ccco3)n2N)sc2c1CCCC2`, the inhibition is 9.78%.

Regarding `COC(=O)c1sc(-c2ccc(C(C)(C)C)cc2)cc1NC(=O)/C=C/C(=O)O`, the inhibition is 98.3% (active).

For the compound `Cc1csc2nc(O)c(C(=O)NCCN3CCOCC3)c(=O)n12`, the inhibition is 7.69%.

On to `COc1ccccc1C(=O)NCCC(=O)NN1C(=O)NC2(CCCCC2)C1=O`, for which the inhibition is -0.581%.

Regarding `CCOC(=O)C1(O)CC(C)=NN1C(=O)c1cccc(Br)c1` (stereo not given), the inhibition was -4.22%.

Regarding `CCOC(=O)CSc1ccccn1`, the inhibition is -2.85%.

With `Cc1cccc(C(C)C)c1NC(=O)COC(=O)C1CC(=O)N(Cc2ccccc2)C1` (stereo not given), the inhibition is -1.43%.

For `COCC(=O)Nc1ccc(Br)cc1`, the inhibition was -12.4%.

In the case of `COc1cc(OC)cc(C(=O)NNC(=O)CNC(=O)c2ccc(Br)o2)c1`, the inhibition was 7.85%.

On to `CN(C(=O)COC(=O)c1ccc(Br)o1)c1c(N)n(Cc2ccccc2)c(=O)[nH]c1=O`, for which the inhibition was -5.35%.

With `CSc1ncccc1C(=O)Nc1nc2ccc(F)cc2s1`, the inhibition was -2.85%.

Regarding `CCOc1ccc(NC(=O)CSc2nc3ccccc3c(=O)n2Cc2cccs2)cc1`, the inhibition was -4.39%.

In the case of `CC(=O)c1nn(-c2ccc(C)cc2)cc1C(=O)c1cccc(Br)c1`, the inhibition was -13.6%.

As for `O=C(CSc1nc2nccnc2c(=O)n1Cc1cccs1)Nc1ccccc1F`, the inhibition was 98.7% (active).

For `COc1ccc(Br)cc1/C=N/NC(=O)c1cccc(S(=O)(=O)N2CCOCC2)c1`, the inhibition is -1.11%.

For `Cc1cc(C)n2nc(C(=O)OCC(=O)N(C)CC(=O)Nc3ccc(F)cc3)nc2n1`, the inhibition was 2.76%.

For `CC1CCCN(C(=O)CN2C(=O)c3ccccc3S2(=O)=O)C1` (stereo not given), the inhibition was -1.06%.

Regarding `Cc1cccc(C(=O)NCCCN2CCCC2=O)c1`, the inhibition is -1.37%.

Take `CC1(C)CC(=O)C(CC(=O)N2CCC(Cc3ccccc3)CC2)C(=O)C1`: the inhibition is 2.75%.

Consider `Nc1nc(SCC(=O)NNc2c(Cl)cc(Cl)cc2Cl)n[nH]1`, for which the inhibition is 95.6% (active).

In the case of `Cc1nc2ccc(C(=O)O)cc2[nH]1`, the inhibition is -25.4%.

On to `Cc1ccccc1Nc1nc(-c2cccnc2)cs1`, for which the inhibition was 11.2%.

As for `Cc1ccc(S(=O)(=O)N(C)C)cc1NC(=O)CN1c2cccc3cccc(c23)S1(=O)=O`, the inhibition is -16.6%.

As for `CC(=O)c1ccc(NC(=O)c2sc3nc4n(c(=O)c3c2C)CCCCC4)cc1`, the inhibition was -6.68%.

`COc1ccccc1-c1oc2ccccc2c1C#CCCCCO`: the inhibition was -1.62%.

Consider `CSc1nsc(NC(=O)Nc2ccccc2)n1`, for which the inhibition is 4.37%.

Turning to `CC(=N\NC(=O)c1cc(Br)ccc1O)/C(=N/O)C(=O)Nc1ccccc1`, the inhibition was 85.8% (active).

With `O=C(Cn1cnc2ccccc2c1=O)NNC(=O)c1ccccc1F`, the inhibition is 29.2%.

Take `Cc1ccc(C(=O)N/C(=C/c2cccs2)C(=O)NCC2CCCO2)cc1` (stereo not given): the inhibition was -0.67%.

For the compound `O=C(NC1CCCCC1)c1ccc(CNc2c(N3CCOCC3)c(=O)c2=O)cc1`, the inhibition was 96.3% (active).

`NC(=O)Nc1ccc(C(=O)OCC(=O)NC2CCCc3ccccc32)cc1` (stereo not given): the inhibition was -2.38%.

Regarding `Cc1nc2nc(C)c(CCC(=O)N3CCN(c4ccccc4)CC3)c(C)n2n1`, the inhibition was 92.8% (active).

As to `Cc1ccc(NC(=O)CSc2nn3c(=O)c(C)nnc3s2)cc1Cl`, the inhibition was 98.9% (active).

As for `COC(=O)c1nc(NC(=O)c2ccccc2)n[nH]1`, the inhibition was 97.4% (active).

Consider `O=C1CSC(c2cccc(F)c2)N1c1ccc(O)cc1` (stereo not given), for which the inhibition was -57.5%.

For the compound `CCOc1ncccc1C(=O)OCC(=O)c1c[nH]c2ccccc12`, the inhibition was 16.6%.

Regarding `CCn1c(CNS(=O)(=O)c2ccc(Cl)cc2)n[nH]c1=S`, the inhibition was 21.4%.

As to `Cc1ccc(-c2nc(C)sc2CC(=O)OCC(=O)Nc2c(F)cccc2F)cc1`, the inhibition is -7.76%.

Regarding `CCn1c(SCc2ccccc2)nc2cc(OC)c(OC)cc2c1=O`, the inhibition is -2.54%.

For `Oc1ccc(N=Nc2nccs2)c(O)c1`, the inhibition is 83.1% (active).

Regarding `COc1ccccc1C(CNC(=O)c1cccc(S(=O)(=O)Nc2ccc(F)cc2)c1)N(C)C` (stereo not given), the inhibition is -11.3%.

Consider `CCOc1ncccc1C(=O)Nc1ccc2c(c1)OCCO2`, for which the inhibition was 4.02%.

`COc1cc(/C=N/O)cc(Br)c1OS(=O)(=O)c1ccc(C)cc1`: the inhibition is -15%.

In the case of `Cc1cnc(NC(=O)c2ccc(Cl)nc2)s1`, the inhibition is -5.29%.

Take `COC(=O)c1ccc(CSc2nncn2N)cc1`: the inhibition is -17.1%.

Regarding `COc1ccc(C2CC(c3cccs3)=NN2C(=O)CCC(=O)O)cc1OC` (stereo not given), the inhibition is 5.58%.
